# Several values for one entry are separate records, joined by “and”; a condition that tells them apart may be missing. Equal entries are not always repeated. Values without a mark were called inactive. Results filed as inconclusive are left out. Entries that show only a call come without a potency. Activity calls are given as the source filed them. Unless noted, calls follow the shape of the dose curve; as a rule, active = well fitted curve in the direction sought with a large enough effect; inconclusive = small, poorly fitted or top-dose-only effect, or another doubt; inactive = no such curve, though single readings can be large; an effect the other way counts as inactive or inconclusive.
# Columns and labels:
# [1] = Cellular Toxicity (caspase-3) N2a (AID 665);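 also: compound exposure lasted 16 h at 37 °C before readout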
# Procedure, shortened: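 Plated mouse neuroblastoma N2a cells received titrated compounds for 16 h in complete medium. Caspase activity was then detected with a peptide-aminoluciferin luminescent reagent.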
# [2] = Cellular Toxicity (caspase-3) NIH 3T3 (AID 666);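 also: caspase signal read after 16 h compound exposure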
# Procedure, shortened: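 Concentration-response qHTS in NIH 3T3 mouse fibroblasts scores caspase-3/7 activation as rising luminescence after 16 hr compound exposure. Signals are scaled between DMSO-only and 100 uM tamoxifen.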
# [3] = Cell Viability - LYMP2-001 (AID 921); also: nearly all actives have a fitted effect of over 70% in size; also: potency is read from the fitted curve at half-maximal effect
# Procedure, shortened: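 Human lymphoblastoid LYMP2-001 cells, 2500 per well, in complete medium, treated 24 h at 37 C. Viability from cellular ATP by CellTiter-Glo luminescence; AC50 from Hill-equation fits of qHTS concentration-response.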
# [4] = MultiTox-Fluor Cytotoxicity Assay - LYMP1-001 - Dead Cells (AID 946)
# Procedure, shortened: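 AC50 from Hill fit of concentration-response; data normalized to DMSO (basal) and 15 uM tetraoctylammonium bromide (100%). LYMP1-001 lymphoblastoid cells, 2500/well, 16 hr compound at 37 C; dead-cell protease fluorescence, Ex/Em 485/520.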
# [5] = Cell Viability - LYMP1-002 - Assay at 16 hr (AID 948); also: potency is read from the fitted curve at half-maximal effect
# Procedure, shortened: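 LYMP1-002 human lymphoblastoid cells, 2500/well, were treated with compounds for 16 hr at 37 C in complete medium. Viability was read as intracellular ATP by CellTiter-Glo luminescence, and AC50 was derived from a Hill fit to concentration-response data.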
# [6] = MultiTox-Fluor Cytotoxicity Assay - LYMP1-002 - Live Cells (AID 955);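 also: cells exposed to compound for 16 hours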; also: potency is read from the fitted curve at half-maximal effect
# Procedure, shortened: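 Cytotoxicity in the human lymphoblastoid line LYMP1-002 is measured as loss of live-cell protease activity after 16 h treatment in complete culture medium. AC50 is derived from Hill-equation fits of qHTS concentration-response data.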
# [7] = target: Cytochrome P450 3A4 (Homo sapiens) (UniProt P08684); assay: qHTS Assay for Activators of Cytochrome P450 3A4 (AID 885); also: nearly all actives have a fitted effect of over 65% in size
# Cytochrome P450 3A4 (Homo sapiens), sequence (P08684 whole entry, looked up): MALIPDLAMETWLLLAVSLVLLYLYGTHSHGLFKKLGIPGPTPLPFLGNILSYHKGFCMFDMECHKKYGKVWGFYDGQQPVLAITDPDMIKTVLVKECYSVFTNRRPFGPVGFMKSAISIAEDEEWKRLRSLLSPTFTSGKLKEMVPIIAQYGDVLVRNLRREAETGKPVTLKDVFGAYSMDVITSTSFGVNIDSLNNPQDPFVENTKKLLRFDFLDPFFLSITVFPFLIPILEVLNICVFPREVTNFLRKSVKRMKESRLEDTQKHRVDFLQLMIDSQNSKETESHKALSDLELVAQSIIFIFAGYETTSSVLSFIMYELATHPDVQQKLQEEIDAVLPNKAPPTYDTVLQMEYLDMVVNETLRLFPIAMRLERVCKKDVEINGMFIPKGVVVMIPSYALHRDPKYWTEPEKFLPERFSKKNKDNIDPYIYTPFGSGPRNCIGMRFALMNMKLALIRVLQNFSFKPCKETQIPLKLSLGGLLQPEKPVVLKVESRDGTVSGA
# Procedure, shortened: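 20nM CYP3A4 + 25uM Luciferin-PPXE (=KM), 200mM KPO4; cpd 10 min RT; NADPH regen, 60 min RT; stop w/ detection buffer, 20 min; luminescence. Normalized to 57 uM ketoconazole.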
# [8] = Confirmation and Secondary Assay for Modulators of Hemoglobin Beta Chain Splicing at IVS2 654 locus (AID 910);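 also: HeLa cells stably carrying EGFP split by mutant beta-globin IVS2-654 intron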
# Procedure, shortened: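 HeLa cells stably expressing EGFP interrupted by β-globin IVS2-654 intron, seeded overnight in Opti-MEM/2% FCS, then treated 2 days at 37 °C. Restored splicing read as total peak GFP intensity per well by laser scanning cytometry (488 nm excitation, 500–520 nm emission); 500 nM antisense PNA as control.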
# [9] = target: Guanine nucleotide-binding protein G(i) subunit alpha-1 (Homo sapiens) (UniProt P63096); assay: qHTS Assay for Inhibitors of RGS12 GoLoco Motif Activity (Green Fluorophore) (AID 879); also: potency is read from the fitted curve at half-maximal effect
# Guanine nucleotide-binding protein G(i) subunit alpha-1 (Homo sapiens), sequence (P63096 whole entry, looked up): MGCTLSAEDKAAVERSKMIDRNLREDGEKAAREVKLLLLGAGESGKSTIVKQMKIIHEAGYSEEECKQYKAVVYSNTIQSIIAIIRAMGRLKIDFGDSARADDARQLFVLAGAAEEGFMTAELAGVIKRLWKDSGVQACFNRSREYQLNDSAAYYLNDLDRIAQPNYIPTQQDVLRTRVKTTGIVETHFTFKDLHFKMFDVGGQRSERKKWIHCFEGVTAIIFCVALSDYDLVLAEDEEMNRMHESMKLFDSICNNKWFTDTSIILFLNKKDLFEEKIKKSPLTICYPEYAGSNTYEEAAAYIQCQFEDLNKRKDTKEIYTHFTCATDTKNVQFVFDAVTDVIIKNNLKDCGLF
# Procedure, shortened: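 Fluorescence polarization assay: 50 nM Gαi1 with 10 nM FITC-labeled RGS12 GoLoco peptide in 10 mM Tris pH 7.5, 150 mM NaCl, 0.1 mM GDP, 0.05% NP40, 10 min at room temperature with compound.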
# [10] = target: Cytochrome P450 2C9 (Homo sapiens) (UniProt P11712); assay: qHTS Assay for Inhibitors and Substrates of Cytochrome P450 2C9 (AID 883); also: nearly all actives have a fitted effect of over 60% in size; also: potency is read from the fitted curve at half-maximal effect
# Cytochrome P450 2C9 (Homo sapiens), sequence (P11712 whole entry, looked up): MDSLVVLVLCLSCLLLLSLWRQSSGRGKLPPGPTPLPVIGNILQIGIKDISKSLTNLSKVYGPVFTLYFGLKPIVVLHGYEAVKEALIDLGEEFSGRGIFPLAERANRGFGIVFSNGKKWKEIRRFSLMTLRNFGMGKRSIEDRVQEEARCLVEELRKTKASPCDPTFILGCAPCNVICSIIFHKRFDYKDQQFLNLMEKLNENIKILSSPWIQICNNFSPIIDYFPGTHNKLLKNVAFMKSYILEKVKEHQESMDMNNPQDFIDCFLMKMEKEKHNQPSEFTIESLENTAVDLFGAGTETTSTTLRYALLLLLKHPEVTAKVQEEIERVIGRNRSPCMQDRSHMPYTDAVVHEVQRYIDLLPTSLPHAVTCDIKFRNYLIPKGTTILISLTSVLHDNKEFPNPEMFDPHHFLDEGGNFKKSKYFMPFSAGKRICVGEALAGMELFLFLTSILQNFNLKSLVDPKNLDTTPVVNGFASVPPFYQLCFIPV
# Procedure, shortened: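 Signal: luciferase luminescence reporting luciferin produced by CYP2C9. Conditions: 10nM enzyme, Luciferin-H 100uM at KM, 25mM KPO4, 37C, 60 min NADPH-driven reaction. Reference: 57uM sulphaphenazole as 100% inhibition.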
# [11] = target: Cytochrome P450 2D6 (Homo sapiens) (UniProt P10635); assay: qHTS Assay for Inhibitors and Substrates of Cytochrome P450 2D6 (AID 891); also: nearly all actives have a fitted effect of over 60% in size; also: potency is read from the fitted curve at half-maximal effect
# Cytochrome P450 2D6 (Homo sapiens), sequence (P10635 whole entry, looked up): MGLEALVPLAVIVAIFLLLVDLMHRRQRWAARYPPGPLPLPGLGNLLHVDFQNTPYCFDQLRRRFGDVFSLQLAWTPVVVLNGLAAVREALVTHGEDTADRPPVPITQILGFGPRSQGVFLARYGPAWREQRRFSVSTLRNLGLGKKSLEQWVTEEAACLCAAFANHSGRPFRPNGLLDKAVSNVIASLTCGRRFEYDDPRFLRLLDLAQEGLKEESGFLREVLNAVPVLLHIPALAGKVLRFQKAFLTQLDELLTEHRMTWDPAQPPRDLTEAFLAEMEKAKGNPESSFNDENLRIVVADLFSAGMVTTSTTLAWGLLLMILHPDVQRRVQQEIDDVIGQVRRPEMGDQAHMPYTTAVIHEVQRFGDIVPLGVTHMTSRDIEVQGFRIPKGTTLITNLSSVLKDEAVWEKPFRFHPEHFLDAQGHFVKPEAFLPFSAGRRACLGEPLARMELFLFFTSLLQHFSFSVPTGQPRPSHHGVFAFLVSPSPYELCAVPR
# Procedure, shortened: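 Human CYP2D6 (5 nM) with 30 uM Luciferin-ME EGE (at Km) in 100 mM KPO4, compound preincubated 10 min, then NADPH regeneration system for 60 min at room temperature. Luciferin read by luminescence; normalized to 1.43 uM quinidine.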
# [12] = target: Cytochrome P450 2C19 (Homo sapiens) (UniProt P33261); assay: qHTS Assay for Inhibitors and Substrates of Cytochrome P450 2C19 (AID 899); also: nearly all actives have a fitted effect of over 60% in size; also: potency is read from the fitted curve at half-maximal effect
# Cytochrome P450 2C19 (Homo sapiens), sequence (P33261 whole entry, looked up): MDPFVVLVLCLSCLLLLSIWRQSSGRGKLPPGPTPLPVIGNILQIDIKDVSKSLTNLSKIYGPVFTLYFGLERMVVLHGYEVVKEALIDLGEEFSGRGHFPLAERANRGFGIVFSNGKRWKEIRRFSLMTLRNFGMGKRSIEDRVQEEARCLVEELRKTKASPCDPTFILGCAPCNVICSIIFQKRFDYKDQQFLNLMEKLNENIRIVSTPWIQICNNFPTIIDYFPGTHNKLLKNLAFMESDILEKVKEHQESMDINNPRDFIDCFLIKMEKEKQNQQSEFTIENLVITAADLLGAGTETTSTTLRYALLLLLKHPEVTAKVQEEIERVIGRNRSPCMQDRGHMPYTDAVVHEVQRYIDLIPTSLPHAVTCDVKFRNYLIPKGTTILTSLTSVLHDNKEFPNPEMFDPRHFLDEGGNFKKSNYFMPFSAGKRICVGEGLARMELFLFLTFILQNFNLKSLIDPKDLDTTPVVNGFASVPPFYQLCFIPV
# Procedure, shortened: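 Signal comes from luciferase acting on luciferin released by CYP2C19-mediated hydroxylation of Luciferin-H EGE, 10uM (KM). Assay mix: 5nM enzyme, 50mM KPO4; 60 min at 37C with NADPH regeneration. Data normalized against 57uM ketoconazole.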
# [13] = qHTS Assay for Identification of Small Molecule Agonists for Thrombopoietin (TPO) Signaling Pathway (AID 917)
# Procedure, shortened: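 Murine Ba/F3 cells expressing human TPO receptor and GPIIb-promoter luciferase, IL-3-starved overnight, given compound plus TPO at 26 pM (EC50). After 24 h at 37 C, 5% CO2, luminescence read.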
# [14] = target: Muscarinic acetylcholine receptor M1 (Rattus norvegicus) (UniProt P08482); assay: qHTS Assay for Antagonists of Acetylcholine Muscarinic M1 Receptor: Measurement of IP-One Response (AID 944); also: nearly all actives have a fitted effect of over 75% in size
# Muscarinic acetylcholine receptor M1 (Rattus norvegicus), sequence (P08482 whole entry, looked up): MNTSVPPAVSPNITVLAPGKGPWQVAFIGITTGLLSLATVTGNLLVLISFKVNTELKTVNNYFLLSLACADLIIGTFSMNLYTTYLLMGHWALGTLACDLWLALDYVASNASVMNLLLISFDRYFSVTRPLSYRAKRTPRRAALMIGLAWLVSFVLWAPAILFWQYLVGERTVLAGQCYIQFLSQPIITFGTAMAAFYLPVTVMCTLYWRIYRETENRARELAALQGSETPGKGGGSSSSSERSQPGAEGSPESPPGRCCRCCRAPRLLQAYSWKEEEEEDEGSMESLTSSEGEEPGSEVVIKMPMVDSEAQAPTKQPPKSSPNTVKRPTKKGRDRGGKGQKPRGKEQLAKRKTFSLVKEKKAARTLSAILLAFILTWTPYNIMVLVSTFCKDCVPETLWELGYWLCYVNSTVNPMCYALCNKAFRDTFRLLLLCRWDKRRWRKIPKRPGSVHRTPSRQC
# Procedure, shortened: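 Steps: plate transfected CHO-M1 cells overnight; add test compound, 10 min; add carbachol (200 nM, EC80) in stimulation buffer with LiCl; incubate 30 min; add labelled IP1 tracer and anti-IP1 antibody in lysis buffer; read HTRF after 10 min.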
# [15] = target: Pyruvate kinase (Leishmania mexicana) (UniProt Q27686); assay: qHTS Validation Assay for Inhibitors of Leishmania Mexicana Pyruvate Kinase (AID 945); also: potency is read from the fitted curve at half-maximal effect
# Pyruvate kinase (Leishmania mexicana), sequence (Q27686 2-499 E452W): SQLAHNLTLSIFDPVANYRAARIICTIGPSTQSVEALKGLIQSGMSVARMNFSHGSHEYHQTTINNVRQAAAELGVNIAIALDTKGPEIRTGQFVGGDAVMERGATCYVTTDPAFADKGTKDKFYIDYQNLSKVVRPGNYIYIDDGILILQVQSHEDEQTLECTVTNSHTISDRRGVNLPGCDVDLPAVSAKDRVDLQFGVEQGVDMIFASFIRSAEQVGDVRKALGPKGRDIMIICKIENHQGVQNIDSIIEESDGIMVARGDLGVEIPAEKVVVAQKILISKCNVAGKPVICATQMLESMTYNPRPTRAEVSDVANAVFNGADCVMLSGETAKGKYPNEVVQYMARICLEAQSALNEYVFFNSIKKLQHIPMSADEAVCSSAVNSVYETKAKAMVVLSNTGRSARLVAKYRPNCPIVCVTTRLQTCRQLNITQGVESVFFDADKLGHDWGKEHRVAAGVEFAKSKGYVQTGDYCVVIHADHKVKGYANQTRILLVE
# Procedure, shortened: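 Substrate mix (0.5 mM PEP, 0.1 mM ADP, 7 mM MgCl2, 50 mM KCl, pH 7.2 imidazole) received compound by pin tool, then 0.2 nM LmPYK E451W. After 1 h at room temperature, PKLight was added and luminescence measured.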
# [16] = target: Pyruvate kinase PKM (Homo sapiens) (UniProt P14618); assay: qHTS Assay for Activators of Human Muscle Pyruvate Kinase (AID 954; active = well fitted curve in the direction sought with a large enough effect, not every such curve was filed as active)
# Pyruvate kinase PKM (Homo sapiens), sequence (P14618 whole entry, looked up): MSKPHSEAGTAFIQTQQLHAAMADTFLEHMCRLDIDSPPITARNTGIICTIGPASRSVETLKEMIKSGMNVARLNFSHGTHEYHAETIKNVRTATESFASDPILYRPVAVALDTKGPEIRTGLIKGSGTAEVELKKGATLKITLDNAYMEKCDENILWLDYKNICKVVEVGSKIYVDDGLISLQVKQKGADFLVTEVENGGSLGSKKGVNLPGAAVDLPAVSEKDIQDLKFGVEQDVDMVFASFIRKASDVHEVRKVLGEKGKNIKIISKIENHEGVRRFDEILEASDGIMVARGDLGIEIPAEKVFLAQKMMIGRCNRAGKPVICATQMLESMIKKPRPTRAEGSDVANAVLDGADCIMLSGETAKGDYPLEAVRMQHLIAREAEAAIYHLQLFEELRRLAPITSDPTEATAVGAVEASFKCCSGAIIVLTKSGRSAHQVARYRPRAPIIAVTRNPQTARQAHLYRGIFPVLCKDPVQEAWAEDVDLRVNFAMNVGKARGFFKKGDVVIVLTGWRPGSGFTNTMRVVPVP
# Procedure, shortened: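 Luminescence from a luciferase ATP-detection/stop reagent reported PKM2 activity. Reactions contained 0.1 nM purified human enzyme, 0.5 mM PEP, 0.1 mM ADP and 7 mM MgCl2 at pH 7.2, run 1 h at RT.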
# [17] = qHTS Assay for Identification of Small Molecule Antagonists for NFkB Signaling Pathway (AID 895; active = well fitted inhibition curve with a large enough effect in the signal ratio, with a control signal flat, not every such curve was filed as active; the % refers to the signal ratio; also: potency is read from the fitted curve at half-maximal effect)
# Procedure, shortened: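 ME-180 NFkB-bla cells (beta-lactamase under NFkB response element), plated overnight, treated with compound then 10 pM TNF alpha (about EC50) for 5 hrs at 37 C. LiveBLAzer FRET read at 460/530 nm emission, 405 nm excitation.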
# [18] = target: Cytochrome P450 3A4 (Homo sapiens) (UniProt P08684); assay: qHTS Assay for Inhibitors and Substrates of Cytochrome P450 3A4 (AID 884); also: potency is read from the fitted curve at half-maximal effect; nearly all actives have a fitted effect of over 50% in size
# Procedure, shortened: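 20 nM human CYP3A4 with 25 uM Luciferin-PPXE (at KM) in 200 mM KPO4, preincubated 10 min with compound; NADPH regeneration started a 60 min RT reaction. Luciferin detected by luminescence, normalized to 57 uM ketoconazole as full inhibition.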
# [19] = qHTS Assay for Identification of Small Molecule Antagonists for Thrombopoietin (TPO) Signaling Pathway (AID 918); settings: TPO-dependent cell signaling reporter, antagonist mode; also: potency is read from the fitted curve at half-maximal effect; nearly all actives have a fitted effect of over 60% in size
# Procedure, shortened: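 First, Ba/F3 reporter cells expressing human TPO receptor were held overnight without IL-3. Next, compound and 26 pM TPO were added. After 24 hrs incubation at 37 C, luciferase luminescence under the Glycoprotein IIb promoter was recorded.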
# [20] = qHTS Assay for Identification of Small Molecule Agonists for Hypoxia Response Element Signaling Pathway (AID 914; active = well fitted activation curve with a large enough effect in the signal ratio, with a control signal flat, not every such curve was filed as active; the % refers to the signal ratio); settings: ME-180 (cervical carcinoma) HRE-bla reporter, beta-lactamase ratio, CoCl2, 17 h; active compounds read high
# Procedure, shortened: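 Read-out: CCF4 FRET ratio of 460nm to 530nm emission (excitation 405nm) after 2.5 hours at room temperature, taken from HRE-bla ME-180 cells that had been exposed to compound and EC50 CoCl2 for 17 hours.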
smiles,measurement,setting,value
O=Cc1ccco1,outcome,[1],inactive
same,Potency,[2],inactive
same,Potency,[3],inactive
same,Potency,[4],inactive
same,Potency,[5],inactive
same,Potency,[6],inactive
O=C(O)C(Cl)(Cl)Cl,outcome,[1],inactive
same,Potency,[2],inactive
same,Potency,[3],inactive
same,Potency,[4],inactive
same,Potency,[5],inactive
same,Potency,[6],inactive
COc1ccc2c(c1OC)C(=O)OC2C1c2cc3c(cc2CCN1C)OCO3 (configuration not stated),outcome,[1],inactive
same,Potency,[2],inactive
same,outcome,[7],inactive
same,outcome,[8],inactive
same,Potency,[3],inactive
same,Potency,[4],inactive
same,Potency,[5],inactive
same,Potency,[6],inactive
O=CC=O,outcome,[1],inactive
same,Potency,[2],inactive
same,Potency,[3],inactive
same,Potency,[4],inactive
same,Potency,[5],inactive
same,Potency,[6],inactive
CCCCCCCCOC(=O)c1ccccc1C(=O)OCCCCCCCC,outcome,[1],inactive
same,Potency,[2],inactive
same,Potency,[3],inactive
same,Potency,[4],inactive
same,Potency,[5],inactive
same,Potency,[6],inactive
[Cl-].[Cl-].[Hg+2],outcome,[1],inactive
same,Potency,[2],inactive
same,outcome,[8],inactive
same,Potency,[3],0.794 µM (active)
same,Potency,[5],10 µM (active)
same,Potency,[6],10 µM (active)
C[C@H]1CCC[C@H](O)CCCCCc2cc(O)cc(O)c2C(=O)O1,outcome,[1],inactive
same,Potency,[2],inactive
same,outcome,[7],inactive
same,Potency,[3],inactive
same,Potency,[4],inactive
same,Potency,[5],inactive
same,Potency,[6],inactive
COC1=CC(=O)O[C@@H](/C=C/c2ccccc2)C1,outcome,[1],inactive
same,Potency,[2],inactive
same,Potency,[3],inactive
same,Potency,[4],inactive
same,Potency,[5],inactive
same,Potency,[6],inactive
C[C@]12CCC(=O)C[C@@H]1CC[C@@H]1[C@@H]2CC[C@]2(C)[C@@H](O)CC[C@@H]12,outcome,[1],inactive
same,Potency,[2],inactive
same,outcome,[7],inactive
same,Potency,[3],inactive
same,Potency,[5],inactive
same,Potency,[6],inactive
CCOC(=O)c1ccccc1C(=O)OCC,outcome,[1],inactive
same,Potency,[2],inactive
same,Potency,[3],inactive
same,Potency,[4],inactive
same,Potency,[5],inactive
same,Potency,[6],inactive
CCS(=O)(=O)Nc1cccc(C(=C2CCCCC2)c2cnc[nH]2)c1,Potency,[9],inactive
same,Potency,[10],631 nM (active)
same,outcome,[7],inactive
same,Potency,[11],7.94 µM (active)
same,Potency,[12],7.9 nM (active)
same,Potency,[13],inactive
same,Potency,[14],inactive
same,Potency,[15],inactive
same,outcome,[16],inactive
O=[N+]([O-])c1cc(O)c(O)c([N+](=O)[O-])c1,Potency,[9],inactive
same,Potency,[10],10 µM (active) and 794 nM (active)
same,Potency,[11],inactive
same,Potency,[17],inactive
same,Potency,[12],inactive
same,outcome,[8],inactive
same,Potency,[13],inactive
same,Potency,[14],inactive
same,Potency,[15],inactive
same,outcome,[16],inactive
O=c1c2ccccc2[se]n1-c1ccccc1,Potency,[9],12.6 µM (active)
same,Potency,[10],1 µM (active) and 79.4 nM (active)
same,outcome,[7],inactive
same,Potency,[11],10 µM (active) and 1 µM (active)
same,Potency,[12],1.58 µM (active) and 126 nM (active)
same,Potency,[14],inactive
same,Potency,[15],10 µM (active)
same,outcome,[16],inactive
NNC(N)=O,outcome,[1],inactive
same,Potency,[2],inactive
same,Potency,[9],inactive
same,Potency,[3],inactive
same,Potency,[15],inactive
same,Potency,[4],inactive
same,Potency,[5],inactive
same,outcome,[16],inactive
same,Potency,[6],inactive
c1ccc2c(c1)[I+]c1ccccc1-2,Potency,[9],inactive
same,Potency,[18],3.16 µM (active)
same,outcome,[7],inactive
same,Potency,[11],3.98 µM (active) and 794 nM (active)
same,Potency,[12],501 nM (active) and 63.1 nM (active)
same,Potency,[19],0.0398 µM (active)
same,Potency,[14],inactive
same,Potency,[15],inactive
same,outcome,[16],inactive
CCCN(CCC)CCc1c[nH]c2ccc(C(N)=O)cc12,Potency,[9],inactive
same,Potency,[10],inactive
same,Potency,[17],inactive
same,Potency,[13],inactive
same,Potency,[15],inactive
same,outcome,[16],inactive
N#CCCN,Potency,[9],inactive
same,Potency,[17],inactive
same,activation,[20],19.4%
same,Potency,[13],inactive
same,Potency,[14],inactive
same,Potency,[15],inactive
same,outcome,[16],inactive
OCc1cnc[nH]1,Potency,[9],inactive
same,Potency,[17],inactive
same,Potency,[13],inactive
same,Potency,[14],inactive
same,Potency,[15],inactive
same,outcome,[16],inactive
C[N+]1(C)[C@@H]2CC[C@H]1CC(OC(=O)c1c[nH]c3ccccc13)C2 (some centres not stated),Potency,[9],inactive
same,outcome,[7],inactive
same,Potency,[19],10 µM (active)
same,Potency,[15],inactive
same,outcome,[16],inactive
N#CC(C#N)=Cc1cc(O)c(O)c(O)c1,Potency,[9],inactive
same,outcome,[7],inactive
same,Potency,[15],inactive
same,outcome,[16],inactive
COc1ccc2[nH]c3c(c2c1)CCNC3,Potency,[9],inactive
same,Potency,[17],5.01 µM (active)
same,Potency,[13],inactive
same,Potency,[14],inactive
same,Potency,[15],inactive
same,outcome,[16],inactive

# Source: PubChem BioAssay (NCATS)
